This is part of a sample that, as a whole, favours compounds with a hit. Of some 79,000 tested, about 15% had one in any assay. Calls of active or inactive are those of the source. Rule as the data show it: active = growth inhibition above about 70%; inactive = the rest.
What was measured:
[1] = NCI Yeast Anticancer Drug Screen. Data for the rad50 strain (AID 155);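 also: 0% = growth of vehicle-only cultures of the same strain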; conditions: S. cerevisiae rad50 strain growth inhibition; at 50.0 µM; stronger effect = higher value
In short: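 Cells are treated with compound, grown, and their growth is then scored against vehicle-only cultures of the same repair-deficient yeast strain.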

[2] = NCI Yeast Anticancer Drug Screen. Data for the mec2-1 strain (AID 157); conditions: S. cerevisiae mec2-1 strain, at 50.0 µM, stronger effect = higher value
In short: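 Readout is yeast growth inhibition, normalised to vehicle-treated controls, in the mec2-1 strain exposed to compound.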

[3] = NCI Yeast Anticancer Drug Screen. Data for the sgs1 mgt1 strain (AID 161);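 also: 0% = growth of cultures given vehicle only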; conditions: S. cerevisiae sgs1 mgt1 strain, at 50.0 µM, stronger effect = higher value
In short: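 Compounds are added to genetically altered yeast, and growth is compared with cultures given vehicle alone to give percent inhibition.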

[4] = NCI Yeast Anticancer Drug Screen. Data for the cln2 rad14 strain (AID 165);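 also: 0% = growth equal to vehicle treated cultures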; conditions: S. cerevisiae cln2 rad14 strain, at 50.0 µM, stronger effect = higher value
In short: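 Relative to vehicle controls, growth inhibition of compound-treated cln2 rad14 yeast was recorded.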

[5] = NCI Yeast Anticancer Drug Screen. Data for the mlh1 rad18 strain (AID 175); conditions: S. cerevisiae mlh1 rad18 strain growth inhibition; at 50.0 µM; stronger effect = higher value
In short: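 Test agents were incubated with a yeast strain of defined genotype (DNA damage repair defect). Inhibition of growth was derived by comparison with vehicle-exposed cultures.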

[6] = NCI Yeast Anticancer Drug Screen. Data for the bub3 strain (AID 167); conditions: S. cerevisiae bub3 mutant strain, at 50.0 µM, stronger effect = higher value
In short: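 Part of a panel of yeast mutants defective in DNA damage repair or cell cycle regulation. Each strain is grown with compound, and inhibition is calculated relative to solvent-treated cultures.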

Measured: growth inhibition

COc1ccc(NS(=O)(=O)c2ccc(N=Cc3c4ccccc4nc4ccccc34)cc2)nn1
active: [1] 96.8% | [2] 95.5% | [3] 91.6% | [4] 79.9% | [5] 90.8%

COc1ccc(-c2c3c(nc4nc(SCC(=O)c5ccc(Br)cc5)nc(N)c24)CCCC3)cc1OC
inactive: [1] 0.05% | [2] -17.2% | [3] -27.9% | [4] -0.55% | [5] 9.65%

Cc1cc2c(C)nn(Cc3ccc(Cl)cc3Cl)c2c(C#N)c1C
inactive: [1] 18.2% | [2] -14.8% | [3] 24.9% | [4] 20.1% | [5] 31.6%

NC(=S)Nc1ccccc1-c1ccccc1
inactive: [1] 36.2% | [2] 13.8% | [3] 25% | [4] -6.9% | [5] 33.2%

O=Cc1ccc(N2CCCCC2)cc1
inactive: [1] 4.05% | [2] 7.95% | [3] -13.2% | [4] -24.2% | [5] -4.45%

C=CCNC(=S)/N=C/c1c(C(=O)OCC)[nH]n(-c2ccccc2)c1=O
inactive: [1] -27.8% | [2] -19.5% | [3] -44.8% | [4] -32.8% | [5] -54.6%

C=CC(=O)OCCCCCCCCCC
inactive: [1] 47.8% | [2] 5.6% | [3] 28.8% | [4] -0.7% | [5] 42.1%

Fc1ccc2c(c1)Nc1ccccc1S2
inactive: [1] -6.1% | [2] -1.95% | [3] 7.65% | [4] -8.85% | [5] -14.6%

CC(=O)NC1C(OCc2ccccc2)OC(CO)C(O)C1OCc1ccccc1 (configuration not stated)
inactive: [1] 27.3% | [2] -18.2% | [3] 15.6% | [4] -24.1% | [5] -11.8%

O=S(=O)(CS(=O)(=O)N1CCCCC1)N1CCCCC1
inactive: [1] -3.8% | [2] -5.4% | [3] -3.4% | [4] -9.7% | [6] 6.7% | [5] 0.95%

Nc1nc(N)c(N=Nc2cc(Cl)cc(Cl)c2)c(=O)[nH]1
inactive: [1] 24.2% | [2] 9.3% | [3] -12.3% | [4] -1.1% | [5] 8.8%

N/N=C(\C(=O)Nc1ccc(Cl)cc1Cl)C(c1cnc2ccccc2n1)[N+](=O)[O-] (configuration not stated)
inactive: [1] 12.5% | [2] -21.9% | [3] -3.6% | [4] -20.6% | [5] 0.45%

CCCN=C(N)NC#N
inactive: [1] 16.9% | [2] 0.8% | [3] -2.4% | [4] 7.85% | [5] 15.1%

COc1ccc(S(=O)(=O)N2OC2c2ccccc2)cc1 (configuration not stated)
inactive: [1] -22.2% | [2] 2.65% | [3] 14.7% | [4] 10% | [5] -6%

CC(C)=NOC(=O)Nc1cccc2c1OCO2
inactive: [1] -30.3% | [2] -19.4% | [3] -12% | [4] -14.8% | [5] 4.25%

O=c1oc2ccc(Br)cc2cc1-n1nnc2ccccc21
inactive: [1] -0.45% | [2] -6.55% | [3] 2.45% | [4] 0.6% | [5] 5.55%

C[Si](C)(C)Oc1cc(N=NNC2=CC(=O)c3ccccc3C2=O)c(O)c2ccccc12
inactive: [1] -0.1% | [2] 2.2% | [3] -11.8% | [4] -24% | [6] 7.6% | [5] 5.15%

CCCCOC(=O)c1ccc(OC(=O)Nc2ccccc2)cc1
inactive: [1] 11.2% | [2] 6% | [3] 11.4% | [4] 7.7% | [5] 3.7%

CCOC(=O)CSc1nnc(N)s1
inactive: [1] 21% | [2] 6.55% | [3] -6.15% | [4] 3.15% | [5] -1.5%

c1ccc(-c2nnn(CCN3CCCCC3)n2)cc1
inactive: [1] 33.1% | [2] 20.9% | [3] -3.9% | [4] 12.1% | [5] 23.5%

CCCCCOS(=O)(=O)O
inactive: [1] -0.3% | [2] 4.3% | [3] -0.6% | [4] -11% | [5] 5.3%

Oc1ccccc1C=Nc1ccc(Cl)cc1
inactive: [1] -1.35% | [2] 3.6% | [3] -5.5% | [4] -12.7% | [5] 6.85%

O=C1OC(=O)C2(Cl)C3C=CC(C3)C12 (configuration not stated)
inactive: [1] 9.3% | [2] -8.15% | [3] -15.6% | [4] -72.6% | [5] 4.8%

O=C1c2ccccc2C(=O)c2cc(Br)ccc21
inactive: [1] -6.75% | [2] -21.6% | [3] 12.4% | [4] -110% | [5] 0.2%
